# Reference: PubChem BioAssay (NCI)
# The panel holds about 83,000 compounds, 20% with a hit somewhere; the sample as a whole holds those more often.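 Treatment: one concentration, 48 hours, 96-well format. Scoring: percent growth, with anything below 10 considered active.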 Active and inactive are the calls of the source.
# Test system: MDA-MB-435 melanoma
# Assay: NCI-60 one-dose screen, 48 h (100 = growth as untreated, 0 = no growth, -100 = all killed)
# Conditions: 10 µM
row,SMILES,growth
1,C[C@H]1[C@@H](Oc2ccc(-c3cn(-c4ccnc5cc(Cl)ccc45)nn3)cc2)O[C@@H]2OC3(C)CC[C@H]4[C@H](C)CC[C@@H]1[C@@]24OO3,35.6% (inactive)
2,COc1ccc(/C=C/C(=O)c2nc3ccccc3n2Cc2ccc(Br)cc2)cc1,61.1% (inactive)
3,COC(=O)CCn1c(-c2ccc(-n3cc(-c4ccc(O[C@H]5O[C@@H]6OC7(C)CC[C@H]8[C@H](C)CC[C@@H]([C@H]5C)[C@@]68OO7)cc4)nn3)cc2)nc2ccccc21,24.5% (inactive)
4,C[C@H]1[C@H](OC(=O)CCC(=O)N(CCCc2cn(-c3ccc([N+](=O)[O-])cc3)nn2)CCNc2ccnc3cc(Cl)ccc23)O[C@@H]2OC3(C)CC[C@H]4[C@H](C)CC[C@@H]1[C@@]24OO3,31.5% (inactive)

# Test system: SW-620 colon
# Assay: as above
# Conditions: 10 µM
row,SMILES,growth
1,COc1cc2cc(C(=O)N3C[C@@H](CCl)c4c3cc(OC(=O)N3CCN(C)[C@@H]5CSSC[C@@H]53)c3ccccc43)[nH]c2c(OC)c1OC,-6.71% (active)
2,CCOP(=O)(OCC)C(NC(C)=O)C(=O)SCCN (centres undefined),112% (inactive)
3,COc1cc2cc(C(=O)N3C[C@@H](CCl)c4c3cc(OC(=O)N3CCN(C)[C@@H]5CSSC[C@H]53)c3ccccc43)[nH]c2c(OC)c1OC,-9.04% (active)
4,COc1ccc2cc([C@H](C)C(=O)[Se]CCC#N)ccc2c1,-22.9% (active)
5,CC12OOC(C)(OO1)C2CCC(=O)OCCNc1ccnc2cc(Cl)ccc12 (centres undefined),7.3% (active)
6,Cc1ccc2[nH]c(=S)n(-c3ccc(F)cc3)c(=O)c2c1,102% (inactive)
7,CCOC(=O)C1=C(Nc2ccccc2)C(=O)OC12C(=O)Nc1ccccc12 (centres undefined),97.1% (inactive)
8,CC12CCC3(CCC(=O)NCCCNc4ccnc5cc(Cl)ccc45)[C@@](C)(OO[C@]3(C)O1)O2,28.9% (inactive)
9,CC[C@]12C=CCN3CC[C@@]4(c5ccc(OC)cc5N(C)[C@H]4[C@@](O)(C(=O)OC)[C@@H]1OC(=O)CCCC[P+](C1CCCCC1)(C1CCCCC1)C1CCCCC1)[C@@H]32,2.08% (active)
10,CC(=O)Oc1ccccc1C(=O)[Se]C(=NC(C)C)NC(C)C,-72.4% (active)
11,COCCOCCOCCOc1ccc(-n2cc(CCCN(CCNc3ccnc4cc(Cl)ccc34)C(=O)CCC(=O)O[C@@H]3O[C@@H]4OC5(C)CC[C@H]6[C@H](C)CC[C@@H]([C@H]3C)[C@@]46OO5)nn2)cc1,30% (inactive)
12,C[C@H]1[C@@H](CC(=O)N[C@@H](Cc2coc3ccccc23)B(O)O)O[C@@H]2OC3(C)CC[C@H]4[C@H](C)CC[C@@H]1[C@@]24OO3,2.66% (active)
13,COP(=O)(CC(F)(F)C(F)(F)F)OC,-15.9% (active)
14,CC12OOC(C)(OO1)C2CCC(=O)NCCNc1ccnc2cc(Cl)ccc12 (centres undefined),80.6% (inactive)
15,CC[C@]12C=CCN3CC[C@@]4(c5ccc(OC)cc5N(C)[C@H]4[C@@](O)(C(=O)OC)[C@@H]1OC(=O)CCC[P+](c1ccc(C)cc1)(c1ccc(C)cc1)c1ccc(C)cc1)[C@@H]32,-85.2% (active)
16,CC(C)N=C([Se])NC(=O)c1ccccc1,-20.9% (active)
17,CC[C@]12C=CCN3CC[C@@]4(c5ccc(OC)cc5N(C)[C@H]4[C@@](O)(C(=O)OC)[C@@H]1OC(=O)CCC[P+](C1CCCCC1)(C1CCCCC1)C1CCCCC1)[C@@H]32,3.91% (active)
18,CC1=C(COCCOC(=O)c2ccc(S(=O)(=O)F)cc2)C2=C(C)C3(CC3)[C@@](C)(O)C(=O)C2=C1,62.3% (inactive)
19,CC[C@]12C=CCN3CC[C@@]4(c5ccc(OC)cc5N(C)[C@H]4[C@@](O)(C(=O)OC)[C@@H]1OC(=O)CCCC[P+](c1ccc(OC)cc1)(c1ccc(OC)cc1)c1ccc(OC)cc1)[C@@H]32,-88.7% (active)
20,CC1=C(CCC=NNC(N)=O)C2=C(C)C3(CC3)[C@@](C)(O)C(=O)C2=C1,-20.7% (active)
21,CC[C@@]12CC(C(=O)OC)=C3Nc4cc5c(cc4[C@@]34CCN(C[C@H]3O[C@H]31)[C@@H]24)[C@@H]1[C@H](O5)[C@@H](O)[C@@]2(CC)CC(C(=O)OC)=C3Nc4cc(OC)ccc4[C@@]34CCN1[C@@H]24,16.3% (inactive)
22,CCOP(=O)(CC(F)(F)C(F)(F)F)OCC,-8.33% (active)
23,CC1=C2C(=C[C@@](C)(COP(=O)(Oc3ccccc3)Oc3ccccc3)[C@@H]2O)C(=O)[C@@](C)(O)C12CC2,29.8% (inactive)
24,C[C@H]1[C@H](OC(=O)CCC(=O)N(CCCc2cn(-c3ccc(CN4CCOCC4)cc3)nn2)CCNc2ccnc3cc(Cl)ccc23)O[C@@H]2OC3(C)CC[C@H]4[C@H](C)CC[C@@H]1[C@@]24OO3,25.5% (inactive)
25,CC1=C(CCC=O)C2=C(C)C3(CC3)[C@@](C)(O)C(=O)C2=C1,-74.9% (active)
26,O=C(NC([Se])=NC1CCCCC1)c1ccc2c(c1)OCO2,41.2% (inactive)
27,C[C@H]1[C@H](OC(=O)CCC(=O)N(CCCc2cn(-c3ccc(C#N)cc3)nn2)CCNc2ccnc3cc(Cl)ccc23)O[C@@H]2OC3(C)CC[C@H]4[C@H](C)CC[C@@H]1[C@@]24OO3,18.2% (inactive)
28,C[C@H]1[C@@H](Oc2ccc(-c3cn(-c4ccnc5cc(Cl)ccc45)nn3)cc2)O[C@@H]2OC3(C)CC[C@H]4[C@H](C)CC[C@@H]1[C@@]24OO3,27% (inactive)
29,COC(=O)CCn1c(-c2ccc(-n3cc(-c4ccc(O[C@H]5O[C@@H]6OC7(C)CC[C@H]8[C@H](C)CC[C@@H]([C@H]5C)[C@@]68OO7)cc4)nn3)cc2)nc2ccccc21,23.9% (inactive)
30,C[C@H]1[C@H](OC(=O)CCC(=O)N(CCCc2cn(-c3ccc([N+](=O)[O-])cc3)nn2)CCNc2ccnc3cc(Cl)ccc23)O[C@@H]2OC3(C)CC[C@H]4[C@H](C)CC[C@@H]1[C@@]24OO3,38% (inactive)
